Assay [1] can be described thus: qHTS RealTime-Glo MT Cell Viability Assay in HEK293 cells - 0 hour (AID 1224880). Also: top concentration of the series differs between compounds; nearly all actives have a fitted effect of over 45% in size. Summed up:
(§1)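 Cells were seeded together with NanoLuc luciferase and a prosubstrate that viable cells reduce to a luciferase substrate. After a 5 h incubation at 37 C/5% CO2, compounds were added and luminescence was measured repeatedly during 40 h of treatment.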

Assay [2] can be described thus: A CellTox Green Cytotoxicity Assay to monitor cytotoxicity in HEK293 cells - 32 hour (AID 1224881). Also: nearly all actives have a fitted effect of over 40% in size. Also: potency is read from the fitted curve at half-maximal effect. Summed up:
(§2)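 Nonlytic real-time cytotoxicity: HEK293 + CellTox Green reagent plated, 5 h preincubation, pintool compound addition (23 nL in DMSO), 37 C for 40 h, fluorescence measured at successive time points.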

Assay [3] is described as follows: A CellTox Green Cytotoxicity Assay to monitor cytotoxicity in HepG2 cells - 0 hour (AID 1224882). Also: nearly all actives have a fitted effect of over 35% in size. Summed up: (§3)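 Read-out is fluorescence of a cyanine dye excluded from live cells that stains DNA of dead HepG2 cells, with signal proportional to cytotoxicity. Plates were read at 0, 8, 16, 24, 32 and 40 h after compound addition.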
The nature of assay [4]: A CellTox Green Cytotoxicity Assay to monitor cytotoxicity in HepG2 cells - 32 hour (AID 1224883). Also: nearly all actives have a fitted effect of over 50% in size. Also: potency is read from the fitted curve at half-maximal effect. Summed up:
as §3

Assay [5] in a line: A CellTox Green Cytotoxicity Assay to monitor cytotoxicity in HEK293 cells - 8 hour (AID 1224884). Also: nearly all actives have a fitted effect of over 35% in size. A digest of the protocol: as §2
Assay [6] is described as follows: qHTS RealTime-Glo MT Cell Viability Assay in HepG2 cells - 16 hour (AID 1224885). Also: nearly all actives have a fitted effect of over 50% in size. A digest of the protocol:
(§4)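 Real-time, nonlytic viability: 600 HepG2 cells/well mixed with NanoLuc enzyme plus prosubstrate; 5 h settle, compound (DMSO) added by pintool; luminescence monitored over 40 h at 37 C.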
(qHTS replaces the single test concentration by a dilution series.)

The nature of assay [7]: qHTS RealTime-Glo MT Cell Viability Assay in HEK293 cells - 24 hour (AID 1224886). Also: nearly all actives have a fitted effect of over 50% in size. Also: potency is read from the fitted curve at half-maximal effect. A digest of the protocol: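 Cells + reagent dispensed (600 cells/well, HEK293) → 5 h at 37 C/5% CO2 → 23 nL compound in DMSO pinned → 40 h at 37 C → luminescence read at 0, 8, 16, 24, 32, 40 h.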
A short description of assay [8]: qHTS RealTime-Glo MT Cell Viability Assay in HEK293 cells - 8 hour (AID 1224887). Also: nearly all actives have a fitted effect of over 50% in size. Also: potency is read from the fitted curve at half-maximal effect. Summed up: as §1
Assay [9] can be described thus: A CellTox Green Cytotoxicity Assay to monitor cytotoxicity in HEK293 cells - 16 hour (AID 1224888). Also: nearly all actives have a fitted effect of over 35% in size. Summed up: as §2
A short description of assay [10]: qHTS RealTime-Glo MT Cell Viability Assay in HepG2 cells - 0 hour (AID 1224889). Also: nearly all actives have a fitted effect of over 50% in size. Also: potency is read from the fitted curve at half-maximal effect. Summed up: as §4

Structures are written as SMILES. Where “and” joins values, the source holds several entries; their conditions need not be identical. Equal values may be shown once. Records with an inconclusive call do not appear. Some structures have more than one record in an assay (separate samples or runs), and their calls can disagree. Calls of active or inactive are those of the source. Calls follow the shape of the dose curve; as a rule, active = well fitted curve in the direction sought with a large enough effect in the repeat runs; inconclusive = weak or mixed curves; inactive = no such curve, though single readings can be large; an effect the other way counts as inactive or inconclusive.

In the case of `CCOCCOCCOCCO`, the outcome in [1], in assay [3] and in assay [5] was inactive. In addition, the Potency entry in assay [2], in assay [4], in [6], in [7], in assay [8] and in assay [9] was “inactive” in each case. The Potency result in assay [10] was “inactive”.

`CC(=O)OCc1ccccc1`: the result in [1], in assay [3] and in assay [5] was inactive. For the same compound, the Potency entry in assay [2], in assay [4], in [6], in assay [7], in assay [8] and in [9] was “inactive” throughout. Further, the Potency result in assay [10] was “inactive”.

`CC(=O)Oc1ccc(C)cc1`: the compound was called inactive in assay [1], in [3] and in assay [5]. Moreover, the Potency entry in assay [2], in [4], in assay [6], in assay [7], in [8] and in assay [9] was “inactive” in each case. Besides, the Potency entry in [10] was “inactive”.

Turning to `CC(=O)OCCOC(C)=O`, the call in assay [1], in assay [3] and in assay [5] was inactive. Further, the Potency result in assay [2], in assay [4], in [6], in assay [7], in assay [8] and in assay [9] was “inactive” in each case. Besides, the Potency result in assay [10] is “inactive”.

On to `CC(C)=CCl`, for which the outcome in [1], in [3] and in assay [5] was inactive. For the same compound, the Potency result in assay [2], in [4], in assay [6], in assay [7], in assay [8] and in [9] was “inactive” throughout. Besides, the Potency entry in assay [10] was “inactive”.

`O=C(O)c1ccc(S(=O)(=O)N(Cl)Cl)cc1`: the compound was called inactive in assay [1], in [3] and in assay [5]. In addition, the Potency result in assay [2], in assay [4], in assay [6], in [9] and in assay [10] was “inactive” each time. Further, the Potency is 49.3 µM (active) and inactive in assay [7]; 49.3 µM (active) and inactive in [8].

As to `Cc1ccc2ncccc2c1`, the call in assay [1], in [3] and in assay [5] was inactive. The Potency entry in assay [2], in [4], in [6], in assay [7], in assay [8] and in assay [9] was “inactive” in each case. For the same compound, the Potency entry in assay [10] was “inactive”.

For `CN(C)CCOC(=O)COc1ccc(Cl)cc1`, the result in assay [1], in [3] and in assay [5] was inactive. For the same compound, the Potency entry in assay [2], in [4], in assay [6], in assay [7], in assay [8] and in assay [9] was “inactive” in each case. Also, the Potency result in assay [10] was “inactive”.

Regarding `CC(CCl)OP(=O)(OC(C)CCl)OC(C)CCl` (centres undefined), the compound was classed as inactive in assay [1], in [3] and in assay [5]. Besides, the Potency entry in assay [2], in assay [4], in assay [6], in assay [7], in assay [8] and in assay [9] was “inactive” throughout. Further, in assay [10], the Potency entry was “inactive”.

`CC(C)c1cccc(C(C)C)c1`: the call in assay [1], in assay [3] and in assay [5] was inactive. In addition, the Potency entry in [2], in assay [4], in assay [6], in assay [7], in assay [8] and in [9] was “inactive” in each case. Moreover, the Potency result in assay [10] is “inactive”.

In the case of `CC(C)(C#N)c1cc(Cn2cncn2)cc(C(C)(C)C#N)c1`, the outcome in assay [1], in assay [3] and in assay [5] was inactive. In addition, the Potency entry in [2], in assay [4], in assay [6], in assay [7], in [8] and in [9] was “inactive” in each case. In assay [10], the Potency entry is “inactive”.

In the case of `CCCOC(=O)c1ccccc1`, the result in assay [1], in [3] and in [5] was inactive. Besides, the Potency result in assay [2], in assay [4], in assay [6], in assay [7], in [8] and in assay [9] was “inactive” throughout. Moreover, the Potency result in assay [10] was “inactive”.

As to `CCCCCCCCCCCC(=O)OC`, the outcome in [1], in assay [3] and in [5] was inactive. For the same compound, the Potency result in [2], in [4], in assay [6], in assay [7], in assay [8] and in assay [9] was “inactive” in each case. The Potency entry in [10] was “inactive”.

On to `NCCN1CCNCC1`, for which the compound was classed as inactive in assay [1], in assay [3] and in assay [5]. For the same compound, the Potency result in [2], in assay [4], in assay [6], in assay [7], in assay [8] and in assay [9] was “inactive” throughout. The Potency entry in assay [10] was “inactive”.

For `C=C(C)C(=O)OCC(C)C`, the call in [1], in assay [3] and in assay [5] was inactive. Further, the Potency entry in assay [2], in assay [4], in assay [6], in [7], in assay [8] and in assay [9] was “inactive” each time. Also, the Potency result in assay [10] was “inactive”.

Turning to `CCCCCCCCCCCCCCCCO`, the outcome in assay [1], in assay [3] and in assay [5] was inactive. Further, the Potency result in [2], in assay [4], in [6], in assay [7], in [8] and in [9] was “inactive” in each case. The Potency entry in assay [10] is “inactive”.

Consider `CCCCC(C=O)CC` (centres undefined), for which the compound was classed as inactive in [1], in [3] and in assay [5]. Also, the Potency result in assay [2], in assay [6], in [7], in [8], in assay [9] and in [10] was “inactive” each time. Also, in [4], the Potency result is “inactive and 14.6 µM (active)”.

As to `O=S(=O)(O)c1ccccc1`, the call in [1], in assay [3] and in assay [5] was inactive. Besides, the Potency result in [2], in [4], in assay [6], in assay [7], in assay [8] and in assay [9] was “inactive” each time. Besides, the Potency result in assay [10] is “inactive”.

For the compound `COc1ccc(CCC(C)=O)cc1`, the result in assay [1], in [3] and in assay [5] was inactive. The Potency entry in assay [2], in assay [4], in assay [6], in assay [7], in [8] and in assay [9] was “inactive” in each case. In [10], the Potency result is “inactive”.

Consider `CCCCOC(=O)c1ccc(N)cc1`, for which the call in assay [1], in assay [3] and in assay [5] was inactive. The Potency entry in assay [2], in [4], in assay [6], in assay [7], in [8] and in assay [9] was “inactive” in each case. Further, the Potency in assay [10] was 24.2 µM (active) and inactive.

On to `C=CCc1ccc(OC)c(OC)c1`, for which the result in assay [1], in [3] and in assay [5] was inactive. For the same compound, the Potency entry in [2], in assay [4], in [6], in assay [7], in assay [8] and in assay [9] was “inactive” each time. In addition, the Potency result in assay [10] was “inactive”.

With `Nc1ccc(Cl)c(N)c1`, the compound was called inactive in [1], in [3] and in [5]. The Potency entry in [2], in assay [4], in assay [6], in assay [7], in assay [8] and in [9] was “inactive” in each case. The Potency result in assay [10] was “inactive”.

As for `COCCCN`, the call in assay [1], in [3] and in [5] was inactive. Moreover, the Potency result in assay [2], in assay [4], in [6], in assay [7], in assay [8] and in assay [9] was “inactive” in each case. Also, the Potency result in assay [10] was “inactive”.

Regarding `CCCCCCCCCCO`, the compound was called inactive in assay [1], in [3] and in assay [5]. Further, the Potency in assay [2] is 39 µM (active) and inactive. Further, the Potency entry in [4], in assay [6], in [7], in assay [8] and in assay [10] was “inactive” in each case.

On to `CCNc1cccc(C)c1`, for which the compound was called inactive in assay [1], in [3] and in [5]. Also, the Potency result in assay [2], in assay [4], in [6], in [7], in assay [8] and in assay [9] was “inactive” throughout. In assay [10], the Potency entry is “inactive”.

In the case of `CC(O)CC(C)(C)O` (centres undefined), the result in assay [1], in [3] and in [5] was inactive. Further, the Potency result in assay [2], in assay [4], in assay [6], in [7], in assay [8] and in assay [9] was “inactive” throughout. In addition, in assay [10], the Potency result is “inactive”.

Take `CCOC(=O)c1ccc(N)cc1`: the compound was called inactive in assay [1], in assay [3] and in [5]. Besides, the Potency entry in assay [2], in [4], in assay [6], in assay [7], in assay [8] and in [9] was “inactive” each time. Also, the Potency result in [10] was “inactive”.

(Values after PubChem BioAssay (Tox21).)
